Source: PubChem BioAssay (EPA / NIEHS)
Results filed as inconclusive are left out. Activity calls are given as the source filed them. Rule for the calls, unless noted: active = hit-call score of the fitted dose curve at least 0.9, where 1 is the maximum; inactive = score below 0.9.

How the values were obtained:
[1] = BSK_BT_Bcell_Proliferation: Viability Assessment in the BioMAP Diversity Plus: BT Assay for B cell Proliferation (AID 2284227); details: primary human B cells with PBMC
Procedure, shortened: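 Human B cell/PBMC co-culture; test chemical added; 72 h; TCA fix (10%), 0.1% SRB stain, A560 for total protein as a proliferation read-out; positive-direction fit vs DMSO baseline.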

[2] = read-out: Interleukin 6 (IL6), IL6 (gene 3569); assay: BSK_BT_xIL6: BioMAP Diversity Plus: BT Assay for Interleukin 6 (IL6) Biomarker Activity (AID 2284228); details: primary human B cells with PBMC
Procedure, shortened: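 Human B cell/PBMC co-culture; secreted IL-6 quantified by Luminex xMAP 24 h after chemical dosing, fitted relative to DMSO. Parallel PBMC viability by Alamar Blue after 1 h pretreatment, 20 ng/mL SEB and TSST-1, 90 h incubation.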

[3] = read-out: Interleukin 17A (IL17A), IL17A (gene 3605); assay: BSK_BT_xIL17A: BioMAP Diversity Plus: BT Assay for Interleukin 17A (IL17A) Biomarker Activity (AID 2284229); details: primary human B cells with PBMC
Procedure, shortened: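 Co-culture of human B cells and PBMC, dosed for 24 h in 96-well format. Secreted IL-17A measured with Luminex xMAP; gain-direction fitting against DMSO as baseline.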

[4] = read-out: Tumor necrosis factor (Homo sapiens) (UniProt P01375); assay: BSK_BT_xTNFa: BioMAP Diversity Plus: BT Assay for Tumor necrosis factor alpha (TNF-alpha) Biomarker Activity (AID 2284230); details: primary human B cells with PBMC
Procedure, shortened: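 Read-out: Luminex xMAP quantitation of secreted TNF-alpha from a B cell/PBMC co-culture 24 h after compound addition. Signal analysed relative to DMSO vehicle, positive fitting direction.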

[5] = read-out: Vascular cell adhesion molecule 1 (VCAM1), VCAM1 (gene 7412); assay: BSK_MyoF_VCAM1: BioMAP Diversity Plus: MyoF Assay for Vascular cell adhesion molecule 1 (VCAM1) Biomarker Activity (AID 2284231); details: primary human lung fibroblasts
Procedure, shortened: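 Primary human lung fibroblasts (BioMAP MyoF system) dosed with chemical, VCAM-1 measured by ELISA 24 hours later. Fitted in the positive direction against DMSO; parallel SRB staining assessed cytotoxicity.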

[6] = read-out: Collagen I, COL1A1 (gene 1277); assay: BSK_MyoF_CollagenI: BioMAP Diversity Plus: MyoF Assay for Collagen I Biomarker Activity (AID 2284238); details: primary human lung fibroblasts
Procedure, shortened: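 Primary human lung fibroblasts (MyoF system) treated 24 h; Collagen I quantified by ELISA and fitted in positive direction against DMSO. Parallel SRB total-protein staining assessed overt cytotoxicity.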

[7] = read-out: Collagen III, COL3A1 (gene 1281); assay: BSK_MyoF_CollagenIII: BioMAP Diversity Plus: MyoF Assay for Collagen III Biomarker Activity (AID 2284239); details: primary human lung fibroblasts
Procedure, shortened: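 Primary human lung fibroblasts (BioMAP MyoF system) exposed 24 h. Collagen III measured by ELISA; positive-direction fit relative to DMSO.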

[8] = read-out: Actin alpha 1 (ACTA1), ACTA1 (gene 58); assay: BSK_MyoF_ACTA1: BioMAP Diversity Plus: MyoF Assay for Actin alpha 1 (ACTA1) Biomarker Activity (AID 2284244); details: primary human lung fibroblasts
Procedure, shortened: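 Human lung fibroblast (MyoF system) cultures dosed with test chemical; alpha-SMA measured by ELISA 24 h after dosing, normalized to DMSO control. Cytotoxicity tracked in parallel cultures by SRB total-protein staining.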

[9] = read-out: Interleukin 2 (IL2), IL2 (gene 3558); assay: BSK_BT_xIL2: BioMAP Diversity Plus: BT Assay for Interleukin 2 (IL2) Biomarker Activity (AID 2284245); details: primary human B cells with PBMC
Procedure, shortened: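 Human B cell plus PBMC co-culture, 24 h after chemical dosing; secreted IL-2 quantified by Luminex xMAP multiplex, fitted for signal gain against DMSO baseline.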

[10] = read-out: Basic fibroblast growth factor (bFGF), FGF2 (gene 2247); assay: BSK_MyoF_bFGF: BioMAP Diversity Plus: MyoF Assay for Basic fibroblast growth factor (bFGF) Biomarker Activity (AID 2284246); details: primary human lung fibroblasts
Procedure, shortened: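 Human lung fibroblast cultures were dosed and measured 24 h later in 96-well format. bFGF biomarker levels quantified by ELISA, with activity fitted in the positive direction against DMSO.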

[11] = read-out: Collagen IV, COL4A1 (gene 1282); assay: BSK_MyoF_CollagenIV: BioMAP Diversity Plus: MyoF Assay for Collagen IV Biomarker Activity (AID 2284247); details: primary human lung fibroblasts
Procedure, shortened: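 Primary human lung fibroblasts (MyoF system) dosed 24 h; Collagen IV measured by ELISA. Activity fitted in positive direction against DMSO; cytotoxicity tracked by SRB total-protein staining in parallel cultures.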

[12] = read-out: Plasminogen activator inhibitor-1 (PAI1), SERPINE1 (gene 5054); assay: BSK_MyoF_PAI1: BioMAP Diversity Plus: MyoF Assay for Plasminogen activator inhibitor-1 (PAI1) Biomarker Activity (AID 2284256); details: primary human lung fibroblasts
Procedure, shortened: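 Primary human lung fibroblasts treated with chemical for 24 h; PAI-1 levels quantified by ELISA relative to DMSO. Cytotoxicity was assessed in parallel cultures by SRB total-protein staining (0.1% SRB after 10% TCA fixation, 560 nm).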

Decorin, DCN (gene 1634) = assay: BSK_MyoF_Decorin: BioMAP Diversity Plus: MyoF Assay for Decorin Biomarker Activity (AID 2284265); details: primary human lung fibroblasts
Procedure, shortened: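 Human lung fibroblast cultures were dosed for 24 h, and decorin was then measured by ELISA. Parallel cultures were stained with sulforhodamine B for total protein as a cytotoxicity check. Gain of signal was fitted relative to DMSO.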

[13] = BSK_MyoF_SRB: Viability Assessment in the BioMAP Diversity Plus: MyoF Assay (AID 2284267); details: primary human lung fibroblasts;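 note: total protein by SRB absorbance in parallel cultures as cytotoxicity measure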
Procedure, shortened: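 Human lung fibroblasts, 24 h after chemical dosing; total protein measured by 0.1% sulforhodamine B staining after 10% TCA fixation, read at 560 nm, fitted relative to DMSO baseline.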

[14] = read-out: Matrix Metallopeptidase 1 (MMP1), MMP1 (gene 4312); assay: BSK_MyoF_MMP1: BioMAP Diversity Plus: MyoF Assay for Matrix Metallopeptidase 1 (MMP1) Biomarker Activity (AID 2284268); details: primary human lung fibroblasts
Procedure, shortened: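 Human lung fibroblast primary cells; MMP1 measured by ELISA 24 h after dosing, fitted in the positive direction relative to DMSO. Parallel SRB staining (0.1%, after 10% TCA fixation, 560 nm) assesses overt cytotoxicity.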

[15] = read-out: TIMP metallopeptidase inhibitor 1 (TIMP1), TIMP1 (gene 7076); assay: BSK_MyoF_TIMP1: BioMAP Diversity Plus: MyoF Assay for TIMP metallopeptidase inhibitor 1 (TIMP1) Biomarker Activity (AID 2284269); details: primary human lung fibroblasts
Procedure, shortened: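 ELISA read-out of TIMP-1 from primary human lung fibroblast cultures 24 h after compound dosing; gain of signal relative to DMSO vehicle baseline defines activity.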

[16] = molecular target: human Phosphodiesterase 10 (PDE10), PDE10A (gene 10846) (UniProt Q9Y233); assay: NVS_ENZ_hPDE10: NovaScreen (NVS) Enzymatic Assay for human Phosphodiesterase 10 (PDE10) (AID 2283195; active = hit-call score of the fitted dose curve at least 0.9, where 1 is the maximum)
Procedure, shortened: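 Fluorescence/mobility-shift readout of PDE10A enzyme activity, taken 1 h post-dosing. Primary screen in duplicate at 25 uM; actives (e.g. ≥30% inhibition) retested as singleton concentration-response, top concentration 50 uM.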

[17] = molecular target: Bile acid receptor (Homo sapiens) (UniProt Q96RI1); assay: OT_FXR_FXRSRC1_1440: Odyssey Thera (OT) 24-hour HEK293T Protein-Complementation Assay for Farnesoid X receptor/SRC-1 Co-activator (AID 2283384; active = hit-call score of the fitted dose curve at least 0.9, where 1 is the maximum)
Procedure, shortened: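 HEK293T cells, 24 h after chemical dosing. FXR–SRC-1 coactivator interaction read as fluorescence from protein-fragment complementation of a split reporter. Gain of signal fitted against DMSO baseline.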

[18] = molecular target: Bile acid receptor (Homo sapiens) (UniProt Q96RI1); assay: OT_FXR_FXRSRC1_0480: Odyssey Thera (OT) 8-hour HEK293T Protein-Complementation Assay for Farnesoid X receptor/SRC-1 Co-activator (AID 2283383; active = hit-call score of the fitted dose curve at least 0.9, where 1 is the maximum)
Procedure, shortened: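 HEK293T protein-fragment complementation assay: FXR and SRC-1 coactivator are fused to reporter fragments, and their interaction restores a fluorescent reporter. Readout was taken 8 h after dosing, with gain of signal fit relative to DMSO.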

[19] = CCTE_Deisenroth_AIME_384WELL_CTox_Inactive: Cytotoxicity Assessment (CTOX) in CCTE's 384-well Estrogen Receptor Transactivation Assay without AIME metabolic competence (metabolism negative), Deisenroth Lab (AID 2284039; active = hit-call score of the fitted dose curve at least 0.9, where 1 is the maximum;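 note: cell viability via live-cell protease substrate cleaved to fluorescent probe; cells exposed 24 h to medium preincubated 2 h with alginate-water beads without S9; loss of fluorescence signal means loss of viability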)
Procedure, shortened: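 Fluorescent protease-substrate viability readout after 24 h exposure of VM7Luc4E2 cells to conditioned medium. Chemicals (0.002–200 uM) first sat 2 h over alginate-water beads, no S9. Data fitted bidirectionally, loss of signal meaning viability loss.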

Measured: AC50

Chain of Tumor necrosis factor (Homo sapiens) (P01375 whole entry, looked up): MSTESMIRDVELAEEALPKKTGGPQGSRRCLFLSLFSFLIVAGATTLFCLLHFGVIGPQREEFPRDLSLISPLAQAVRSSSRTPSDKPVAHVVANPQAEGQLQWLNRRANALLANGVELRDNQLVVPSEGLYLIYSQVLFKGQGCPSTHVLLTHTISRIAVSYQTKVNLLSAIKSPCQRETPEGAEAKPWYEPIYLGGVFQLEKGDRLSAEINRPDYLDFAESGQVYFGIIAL
Chain of Bile acid receptor (Homo sapiens) (Q96RI1 whole entry, looked up, the tested form may be a part): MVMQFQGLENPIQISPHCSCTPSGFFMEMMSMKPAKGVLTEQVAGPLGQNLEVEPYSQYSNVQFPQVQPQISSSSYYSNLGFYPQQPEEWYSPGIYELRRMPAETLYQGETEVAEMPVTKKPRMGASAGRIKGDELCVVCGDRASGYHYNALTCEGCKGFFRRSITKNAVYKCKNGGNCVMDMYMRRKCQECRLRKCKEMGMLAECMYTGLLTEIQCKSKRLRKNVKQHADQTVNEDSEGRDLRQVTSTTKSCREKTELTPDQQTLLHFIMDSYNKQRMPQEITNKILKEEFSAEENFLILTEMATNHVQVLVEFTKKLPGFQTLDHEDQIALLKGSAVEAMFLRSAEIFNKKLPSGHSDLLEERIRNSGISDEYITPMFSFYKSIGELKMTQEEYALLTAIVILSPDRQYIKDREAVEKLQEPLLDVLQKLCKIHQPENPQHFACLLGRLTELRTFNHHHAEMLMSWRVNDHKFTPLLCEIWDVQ
Chain of human Phosphodiesterase 10 (PDE10), PDE10A (gene 10846) (Q9Y233 whole entry, looked up): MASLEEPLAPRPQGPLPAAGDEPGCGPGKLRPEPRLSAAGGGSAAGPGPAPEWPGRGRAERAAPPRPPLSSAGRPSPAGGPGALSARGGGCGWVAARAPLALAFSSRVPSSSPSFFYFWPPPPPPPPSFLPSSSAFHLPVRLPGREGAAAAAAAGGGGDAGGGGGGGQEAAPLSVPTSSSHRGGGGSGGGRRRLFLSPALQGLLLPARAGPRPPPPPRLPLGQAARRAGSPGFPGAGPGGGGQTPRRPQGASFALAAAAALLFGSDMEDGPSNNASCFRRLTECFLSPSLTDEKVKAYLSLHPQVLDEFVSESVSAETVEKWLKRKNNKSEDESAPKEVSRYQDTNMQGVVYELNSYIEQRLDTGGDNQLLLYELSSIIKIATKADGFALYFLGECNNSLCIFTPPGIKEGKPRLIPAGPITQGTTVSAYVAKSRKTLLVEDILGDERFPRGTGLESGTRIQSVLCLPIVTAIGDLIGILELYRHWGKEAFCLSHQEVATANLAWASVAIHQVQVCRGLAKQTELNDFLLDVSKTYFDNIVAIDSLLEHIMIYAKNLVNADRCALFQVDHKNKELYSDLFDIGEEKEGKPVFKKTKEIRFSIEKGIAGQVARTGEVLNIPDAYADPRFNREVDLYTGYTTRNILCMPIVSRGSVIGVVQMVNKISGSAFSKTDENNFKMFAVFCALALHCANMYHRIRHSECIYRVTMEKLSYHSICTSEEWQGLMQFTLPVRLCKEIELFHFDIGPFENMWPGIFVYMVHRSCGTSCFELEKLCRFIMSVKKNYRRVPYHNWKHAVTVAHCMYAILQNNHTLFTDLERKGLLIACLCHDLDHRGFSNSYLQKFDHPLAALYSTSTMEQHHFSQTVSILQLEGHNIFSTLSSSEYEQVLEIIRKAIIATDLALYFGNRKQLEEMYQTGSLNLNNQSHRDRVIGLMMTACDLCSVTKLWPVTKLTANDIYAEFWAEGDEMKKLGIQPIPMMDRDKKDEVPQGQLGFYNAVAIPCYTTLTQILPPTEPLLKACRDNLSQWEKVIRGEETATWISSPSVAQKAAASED

CCCCCCCCCCC1CO1 (stereo not given)
active: [5] 30.7 µM | [6] 31.8 µM | [7] 31.2 µM | [8] 33.5 µM | [10] 31.1 µM | [12] 29 µM | Decorin, DCN (gene 1634) 24.7 µM | [13] 35.2 µM | [14] 3.97 µM | [15] 32.3 µM
inactive: [1] | [2] | [3] | [4] | [9] | [11]

CN(C)CCC(c1ccc(Cl)cc1)c1ccccn1 (stereo not given)
not listed: [16] | [17] | [18] | [19]
inactive: all other assays above

N#CCN(CC#N)CCN(CC#N)CC#N
active: [16] 12.1 µM

c1ccc(CNc2ncnc3nc[nH]c23)cc1
inactive: [17]

CC(=O)OC(C)(C)Cc1ccccc1
inactive: [18] | [17] | [19]

CC(C)CC(=O)CC(C)C
inactive: [19]

Cc1cc(-n2nc3ccc(Cl)cc3n2)c(O)c(C(C)(C)C)c1
not listed: [16] | [17] | [18] | [19]
inactive: all other assays above

CCC(C)NC(N)=O (stereo not given)
inactive: [16]
